The full data set covers some 7,900 targets. This sample favours those with a hit. About 0.6% of all pairs of compound and target were hits. A number with no mark means an inactive call.
Tests used:
Assay in all cases: log2 fold change, soluble protein after heating vs DMSO (PISA); higher = thermal stabilisation; K562 cells, 10 uM, 30 min; active = over 0.2 and 3.5 SD of the protein, either way, in both replicates (recomputed)
erlotinib = compound: C#Cc1cccc(Nc2ncnc3cc(OCCOC)c(OCCOC)cc23)c1 [erlotinib]
How it was run: (§1)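 K562 cells at 2×10^6 cells/mL were treated with 10 μM compound for 30 min. Aliquots were heated for 3 min across 48°C-58°C, pooled, and extracted in PBS with 0.5% NP-40 at 4°C; soluble protein was the supernatant after 21,000xg for 90 min. Soluble protein was quantified by TMTpro 16plex LC-MS/MS with channel sums equalised, and reported as log2 fold change in thermal stability against DMSO controls, with values from duplicates.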

[1] = compound: C/C(=N\NC(=O)C1=CC(=CC=C1)S(=O)(=O)N2CCOCC2)/C3=C(C=CC(=C3)Cl)O
How it was run: as §1

[2] = compound: C1=CC(=C(C=C1Cl)C2=NC3=NC=CN=C3C(=N2)NC4=CC=NC=C4)F
How it was run: as §1

[3] = compound: C1=CC(=CC=C1C2=NC3=C(N2)C=C(C=C3)C(=O)N)OC4=CC=C(C=C4)Cl
How it was run: as §1

[4] = compound: C1=CC2=C(C=CC(=C2)/C=C\3/C(=O)NC(=NCC4=CC=CS4)S3)N=C1
How it was run: as §1

[5] = compound: C1=CC2=NC=CN=C2C=C1/C=C/3\C(=O)NC(=O)S3
How it was run: as §1

[6] = compound: C1=CC=C(C=C1)C2=NC(=C(N2)C3=CC=NC=C3)C4=CC(=C(C=C4)Cl)O
How it was run: as §1

[7] = compound: C1=CC=C2C(=C1)C3=NNC4=CC=CC(=C43)C2=O
How it was run: as §1

[8] = compound: C1CCN(C1)C(=O)NC2=CC=CC(=C2)NC3=NC=C(C(=N3)NCCC4=CN=CN4)Br
How it was run: as §1

[9] = compound: C1CN(CCC1(CC2=CC=C(C=C2)Cl)N)C3=NC=NC4=C3C=CN4
How it was run: as §1

UniProt O43395, sequence (O43395 whole entry, looked up): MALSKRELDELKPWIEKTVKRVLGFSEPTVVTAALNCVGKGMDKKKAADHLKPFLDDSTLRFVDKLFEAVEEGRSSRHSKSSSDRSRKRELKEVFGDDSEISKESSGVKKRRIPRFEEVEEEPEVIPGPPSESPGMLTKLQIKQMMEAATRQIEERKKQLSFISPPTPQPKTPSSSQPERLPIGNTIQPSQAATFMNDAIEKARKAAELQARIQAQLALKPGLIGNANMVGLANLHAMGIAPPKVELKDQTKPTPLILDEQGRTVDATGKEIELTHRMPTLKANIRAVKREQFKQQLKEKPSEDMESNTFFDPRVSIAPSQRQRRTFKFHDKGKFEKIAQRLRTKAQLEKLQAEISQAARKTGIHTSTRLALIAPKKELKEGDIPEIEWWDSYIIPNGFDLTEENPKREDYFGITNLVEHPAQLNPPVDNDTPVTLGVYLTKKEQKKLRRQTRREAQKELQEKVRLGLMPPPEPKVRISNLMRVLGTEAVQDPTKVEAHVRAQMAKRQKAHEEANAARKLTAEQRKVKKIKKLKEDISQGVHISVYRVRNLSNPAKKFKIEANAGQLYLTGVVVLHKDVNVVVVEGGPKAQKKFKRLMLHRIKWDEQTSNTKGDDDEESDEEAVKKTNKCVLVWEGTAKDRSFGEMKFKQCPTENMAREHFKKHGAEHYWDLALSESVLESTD
UniProt Q9Y2I7, sequence (Q9Y2I7 whole entry, looked up): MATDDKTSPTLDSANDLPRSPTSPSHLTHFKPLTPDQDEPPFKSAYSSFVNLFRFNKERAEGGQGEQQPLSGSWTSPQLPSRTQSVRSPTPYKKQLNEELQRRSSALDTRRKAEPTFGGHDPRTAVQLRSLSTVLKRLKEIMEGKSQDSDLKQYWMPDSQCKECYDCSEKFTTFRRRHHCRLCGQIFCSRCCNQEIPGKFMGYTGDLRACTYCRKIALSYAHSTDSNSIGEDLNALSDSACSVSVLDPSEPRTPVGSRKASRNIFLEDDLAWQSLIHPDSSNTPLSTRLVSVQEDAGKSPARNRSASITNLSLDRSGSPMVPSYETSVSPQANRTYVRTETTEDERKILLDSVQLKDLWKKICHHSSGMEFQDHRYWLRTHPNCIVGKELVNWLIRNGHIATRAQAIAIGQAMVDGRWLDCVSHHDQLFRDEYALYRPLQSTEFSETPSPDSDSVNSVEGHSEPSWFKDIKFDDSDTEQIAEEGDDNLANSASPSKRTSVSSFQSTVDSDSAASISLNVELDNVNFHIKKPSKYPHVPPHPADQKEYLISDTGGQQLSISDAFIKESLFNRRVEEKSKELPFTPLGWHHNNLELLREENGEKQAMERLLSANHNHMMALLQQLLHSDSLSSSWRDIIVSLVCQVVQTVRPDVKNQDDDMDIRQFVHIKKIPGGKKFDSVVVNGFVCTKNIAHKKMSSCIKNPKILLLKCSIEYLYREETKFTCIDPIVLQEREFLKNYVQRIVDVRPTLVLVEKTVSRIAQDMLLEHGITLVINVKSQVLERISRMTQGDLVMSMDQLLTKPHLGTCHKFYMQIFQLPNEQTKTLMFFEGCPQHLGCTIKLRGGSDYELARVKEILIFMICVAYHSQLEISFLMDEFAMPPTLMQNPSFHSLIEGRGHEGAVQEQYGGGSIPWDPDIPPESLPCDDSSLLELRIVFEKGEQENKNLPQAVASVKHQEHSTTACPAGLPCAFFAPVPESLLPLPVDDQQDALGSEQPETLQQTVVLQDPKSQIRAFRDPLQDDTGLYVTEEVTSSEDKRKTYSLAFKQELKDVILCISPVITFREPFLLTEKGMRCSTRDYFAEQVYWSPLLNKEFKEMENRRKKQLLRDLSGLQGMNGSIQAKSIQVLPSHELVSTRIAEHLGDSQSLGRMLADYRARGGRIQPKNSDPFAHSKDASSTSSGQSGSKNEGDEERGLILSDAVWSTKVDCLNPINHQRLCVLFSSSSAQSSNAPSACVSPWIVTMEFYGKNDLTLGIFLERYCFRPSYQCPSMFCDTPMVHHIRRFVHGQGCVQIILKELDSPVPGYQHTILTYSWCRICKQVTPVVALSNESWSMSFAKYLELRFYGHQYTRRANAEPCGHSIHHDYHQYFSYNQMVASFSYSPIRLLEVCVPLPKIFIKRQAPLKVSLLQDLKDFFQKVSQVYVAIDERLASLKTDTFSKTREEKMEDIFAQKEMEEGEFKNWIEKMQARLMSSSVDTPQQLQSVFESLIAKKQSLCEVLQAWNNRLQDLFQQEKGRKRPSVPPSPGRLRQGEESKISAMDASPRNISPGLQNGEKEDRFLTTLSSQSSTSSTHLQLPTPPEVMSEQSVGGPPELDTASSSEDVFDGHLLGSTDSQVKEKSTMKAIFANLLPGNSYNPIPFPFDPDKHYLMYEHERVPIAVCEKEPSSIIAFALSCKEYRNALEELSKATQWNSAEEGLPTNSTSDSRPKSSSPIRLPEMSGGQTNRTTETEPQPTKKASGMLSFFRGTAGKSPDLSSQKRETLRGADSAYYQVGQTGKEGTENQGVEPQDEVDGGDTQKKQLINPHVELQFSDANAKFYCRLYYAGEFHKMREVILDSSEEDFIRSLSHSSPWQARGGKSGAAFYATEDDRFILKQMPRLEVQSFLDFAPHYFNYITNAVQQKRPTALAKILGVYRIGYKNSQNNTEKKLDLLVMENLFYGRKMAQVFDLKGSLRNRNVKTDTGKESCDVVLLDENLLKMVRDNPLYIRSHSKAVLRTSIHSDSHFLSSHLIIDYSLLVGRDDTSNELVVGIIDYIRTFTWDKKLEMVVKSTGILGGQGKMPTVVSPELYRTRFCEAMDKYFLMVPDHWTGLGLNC
UniProt Q9UKL6, sequence (Q9UKL6 whole entry, looked up): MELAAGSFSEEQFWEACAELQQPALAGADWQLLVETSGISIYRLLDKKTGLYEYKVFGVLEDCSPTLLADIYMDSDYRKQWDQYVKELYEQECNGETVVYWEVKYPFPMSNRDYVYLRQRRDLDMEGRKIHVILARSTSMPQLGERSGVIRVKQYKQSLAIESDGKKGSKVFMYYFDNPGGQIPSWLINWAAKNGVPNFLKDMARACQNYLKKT
UniProt Q15257, sequence (Q15257 whole entry, looked up): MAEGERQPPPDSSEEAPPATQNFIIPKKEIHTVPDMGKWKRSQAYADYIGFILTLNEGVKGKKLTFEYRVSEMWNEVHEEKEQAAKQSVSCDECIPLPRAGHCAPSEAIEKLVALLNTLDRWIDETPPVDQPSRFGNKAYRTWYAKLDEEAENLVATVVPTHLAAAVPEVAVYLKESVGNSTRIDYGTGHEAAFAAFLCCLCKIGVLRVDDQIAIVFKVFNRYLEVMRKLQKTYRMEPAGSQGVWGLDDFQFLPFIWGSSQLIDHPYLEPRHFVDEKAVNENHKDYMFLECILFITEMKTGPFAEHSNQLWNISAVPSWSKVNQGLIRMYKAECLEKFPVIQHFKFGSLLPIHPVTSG
UniProt Q15054, sequence (Q15054 whole entry, looked up): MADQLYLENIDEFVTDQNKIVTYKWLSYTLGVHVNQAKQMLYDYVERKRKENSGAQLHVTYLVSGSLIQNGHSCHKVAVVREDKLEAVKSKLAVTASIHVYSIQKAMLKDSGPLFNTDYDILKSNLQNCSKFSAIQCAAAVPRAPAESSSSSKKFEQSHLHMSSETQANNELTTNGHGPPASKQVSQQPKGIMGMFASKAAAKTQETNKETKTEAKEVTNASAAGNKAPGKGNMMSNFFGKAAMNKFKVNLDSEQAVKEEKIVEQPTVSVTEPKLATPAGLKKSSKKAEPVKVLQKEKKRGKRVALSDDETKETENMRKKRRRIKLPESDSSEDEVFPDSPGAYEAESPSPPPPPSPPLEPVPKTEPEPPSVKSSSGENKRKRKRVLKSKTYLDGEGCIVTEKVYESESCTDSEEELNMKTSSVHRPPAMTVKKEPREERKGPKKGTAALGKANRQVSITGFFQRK
UniProt Q16537, sequence (Q16537 whole entry, looked up): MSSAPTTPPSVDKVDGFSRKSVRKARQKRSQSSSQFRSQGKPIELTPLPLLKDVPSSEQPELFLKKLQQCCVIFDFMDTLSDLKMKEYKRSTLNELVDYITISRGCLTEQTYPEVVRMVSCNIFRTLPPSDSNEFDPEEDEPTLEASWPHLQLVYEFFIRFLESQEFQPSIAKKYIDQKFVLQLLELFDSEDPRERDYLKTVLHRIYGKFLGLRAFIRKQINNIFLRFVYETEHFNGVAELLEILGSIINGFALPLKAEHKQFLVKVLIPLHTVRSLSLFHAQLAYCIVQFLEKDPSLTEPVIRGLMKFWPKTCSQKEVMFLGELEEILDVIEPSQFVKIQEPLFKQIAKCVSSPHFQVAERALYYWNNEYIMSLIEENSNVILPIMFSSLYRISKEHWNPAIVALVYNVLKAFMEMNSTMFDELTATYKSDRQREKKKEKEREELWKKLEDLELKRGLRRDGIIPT

Row | Target | log2 fold change (erlotinib) | log2 fold change [1] | log2 fold change [2] | log2 fold change [3] | log2 fold change [4] | log2 fold change [5] | log2 fold change [6] | log2 fold change [7] | log2 fold change [8] | log2 fold change [9]
1 | PFAS (UniProt O15067) | -0.011 | 0.141 | 0.066 | 0.205 | 0.034 | -0.22 | 0.087 | 0.068 | -0.01 | -0.146
2 | PI4K2A (UniProt Q9BTU6) | -0.037 | -0.01 | 0.01 | 0.019 | 0.021 | 0.071 | -0.029 | 0.01 | -0.002 | 0.046
3 | PRPF3 (UniProt O43395) | 0.06 | 0.144 | 0.069 | -0.02 | 0.015 | 0.019 | 0.057 | 0 | -0.07 | 0.053
4 | PDE4A (UniProt P27815) | 0.012 | 0.013 | 0.319 | 0.024 | 0.027 | 0.06 | -0.077 | -0.01 | 0.023 | -0.148
5 | PCTP (UniProt Q9UKL6) | 0.035 | -0.04 | 0.065 | 0.046 | 0.057 | 0.076 | 0.012 | 0.002 | 0.049 | -0.035
6 | PRIM2 (UniProt P49643) | 0.004 | 0.038 | 0.018 | 0.015 | 0.061 | 0.009 | 0.035 | 0.035 | -0.023 | -0.071
7 | PNPLA8 (UniProt Q9NP80) | 0.101 | 0.031 | 0.014 | -0.029 | 0.008 | 0 | 0.089 | 0.022 | 0.018 | 0.037
8 | PFDN1 (UniProt O60925) | -0.018 | 0.012 | 0.263 | 0.07 | 0.056 | 0.063 | 0.137 | 0.047 | -0.091 | -0.057
9 | POLD3 (UniProt Q15054) | 0.083 | 0.131 | 0.048 | -0.031 | 0.048 | 0.038 | 0.027 | -0.07 | -0.016 | -0.099
10 | PTGES3 (UniProt Q15185) | 0.005 | 0.095 | 0.079 | -0.05 | 0.019 | 0.007 | 0.043 | -0.014 | -0.014 | -0.049
11 | PTRH2 (UniProt Q9Y3E5) | 0.015 | 0.048 | 0.125 | -0.002 | 0.049 | -0.004 | 0.169 | -0.022 | -0.038 | 0.007
12 | PSMA3 (UniProt P25788) | -0.052 | -0.075 | 0.016 | 0.028 | -0.073 | -0.025 | -0.023 | 0.002 | -0.008 | 0.044
13 | PTRHD1 (UniProt Q6GMV3) | -0.002 | 0.005 | 0.37 (active) | 0.046 | 0.134 | 0.045 | 0.121 | -0.032 | -0.017 | -0.012
14 | PISD (UniProt Q9UG56) | -0.021 | -0.055 | 0.026 | 0.089 | 0.034 | 0.023 | 0.02 | 0.058 | 0.009 | -0.004
15 | PTTG1 (UniProt O95997) | -0.024 | 0.094 | -0.024 | 0.029 | -0.043 | -0.005 | -0.205 | -0.045 | -0.024 | -0.093
16 | PBK (UniProt Q96KB5) | 0.103 | 0.117 | -0.054 | -0.037 | 0.083 | 0.028 | 0.067 | 0.016 | -0.052 | -0.105
17 | PDCD2L (UniProt Q9BRP1) | -0.051 | 0.226 | 0.128 | 0.03 | 0.006 | -0.03 | -0.078 | -0.001 | -0.071 | -0.036
18 | PIKFYVE (UniProt Q9Y2I7) | -0.174 | 0.111 | 0.082 | 0.082 | -0.007 | 0.075 | 0.04 | -0.014 | 0.037 | -0.108
19 | PTPA (UniProt Q15257) | 0.022 | 0.034 | 0.069 | 0.127 | -0.01 | 0.01 | 0.022 | 0.029 | -0.037 | -0.013
20 | PRMT3 (UniProt O60678) | -0.056 | 0.147 | 0.03 | 0.027 | 0.066 | 0.011 | 0.028 | -0.003 | -0.01 | -0.089
21 | POMK (UniProt Q9H5K3) | -0.091 | -0.007 | 0.019 | 0.005 | -0.01 | 0.071 | 0.005 | -0.019 | 0.006 | 0.005
22 | POLR2A (UniProt P24928) | -0.018 | -0.019 | -0.008 | 0.024 | 0.013 | 0.039 | 0.019 | 0.026 | 0.111 | -0.042
23 | PMPCB (UniProt O75439) | -0.022 | 0 | 0.031 | 0.024 | 0.019 | 0.007 | 0.023 | 0.078 | -0.014 | 0.046
24 | RAB11FIP1 (UniProt Q6WKZ4) | 0.004 | 0.074 | 0.078 | -0.039 | 0.02 | -0.004 | 0.031 | 0.009 | -0.049 | 0.027
25 | PPP2R5E (UniProt Q16537) | 0.017 | 0.096 | 0.005 | -0.061 | -0.007 | 0 | 0.075 | 0.054 | -0.013 | 0.056
26 | PRKCA (UniProt P17252) | 0.117 | 0.041 | 0.04 | -0.009 | 0.127 | 0.016 | -0.019 | -0.006 | 0.008 | -0.074
27 | PSMD6 (UniProt Q15008) | -0.024 | -0.041 | -0.042 | 0.017 | -0.056 | -0.007 | 0.09 | 0.053 | 0.002 | 0.016
28 | PRPF38A (UniProt Q8NAV1) | -0.032 | 0.035 | -0.01 | 0.049 | 0 | -0.046 | 0 | -0.08 | 0.008 | 0.018
29 | PTP4A1 (UniProt Q93096) | 0.053 | 0.083 | 0.134 | 0.037 | -0.042 | 0.038 | 0.062 | 0.027 | -0.096 | -0.127
30 | POLA1 (UniProt P09884) | 0.03 | 0.038 | 0.042 | -0.023 | -0.032 | 0 | -0.013 | 0.021 | 0.006 | -0.022

Source: the supplement of paper PMC10849652
